# Bioassay records: PubChem, National Center for Advancing Translational Sciences (NCATS)
# Compounds with a hit are over-represented: about 5.5% of the library has one in this group of screens.
# Coupling enz: inhibits coupling enzyme system, counter-screen for aldolase hits | coupling enzyme system counterscreen, AmpLite Red fluorescence | activity change, negative = inhibition, % at 58.2 µM, hits read low | 0.67% of 290,000 active | AID 2472; in the data active = activity change below about -30%
#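 Counterscreen of the coupled detection system alone, without aldolase: glyceraldehyde-3-phosphate coupling enzymes plus AmpLite Red readout. Compounds at 57.5 uM final, 10 min RT preincubation, 20 min RT reaction, fluorescence 525/598 nm.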
# ELG1 repair inh: ELG1-dependent DNA repair inhibition | HEK293T ELG1-luciferase reporter, luminescence, 16 h; DNA damage induced by 5-fluorouridine | Potency, µM (highest dose often 46.1 µM), for the others: top-dose activity change, negative = inhibition, actives largely listed as inhibitors | 2.3% of 330,000 active; note: potency is the fitted concentration of half-maximal effect; nearly all actives have a fitted effect of over 55% in size
#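 In this reporter screen, reduction of luminescence relative to DMSO vehicle indicated activity. Compounds and 5-fluorouridine were added together to 2,000 cells per well, incubated for 16 hr at 37 °C, then developed with ONE-Glo.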
# Sfp inh: inhibitors of Bacillus subtilis Sfp phosphopantetheinyl transferase. Q9F4F7. AID 1490. 3.5% of 310,000 active. Biochemical Sfp PPTase activity, qHTS. Potency, µM, inactives show largest response in the series, negative = inhibition, actives largely listed as inhibitors;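 note: the enzyme is Sfp with the accession as filed and its product quenches rhodamine fluorescence; potency is the fitted concentration of half-maximal effect; 0% = enzyme reaction without inhibitor and -100% = no enzyme wells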
#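 Step 1, compound plus 15 nM Sfp-PPTase, 15 min, room temperature. Step 2, add rhodamine-CoA (5 uM) and BHQ-2-YbbR (12.5 uM). Step 3, read 525/598 nm fluorescence at 0 and 30 min.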
# Giardia killer: kills Giardia lamblia | Giardia lamblia trophozoite viability | 0.15% of 340,000 active | activity change, % at 7.66 µM, hits read low; in the data active = activity change below about -80%; inconclusive = between about -30% and that limit;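 note: parasites exposed to compound for two days anaerobically before the ATP read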
#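 Trophozoites 100 cells/well + cpd; 48 hrs, 37 deg C, anaerobic. ATPLite 1-Step added, 15-30 min RT, luminescence read (ATP-based viability).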
# An asterisk follows results filed as active; ? = inconclusive; nt = no result shown. Unless noted, calls come from the whole dose curve; as a rule, active = well fitted curve in the direction sought with a large enough effect; inconclusive = small, poorly fitted or top-dose-only effect, or another doubt; inactive = no such curve, though single readings can be large; an effect the other way counts as inactive or inconclusive. Unless noted, % is set by controls: 0 for no effect and ±100 for the full control effect.
SMILES,Coupling enz,ELG1 repair inh,Sfp inh,Giardia killer
CCn1c(SCC(=O)Nc2ccc(OC)c(OC)c2)nnc1-c1ccco1,-1.1,-4.5%,14.2%,-6.6
Cc1sc2nc(CN3CCN(c4ccc(O)cc4)CC3)[nH]c(=O)c2c1C,-11.7,20.6µM*,35.5µM*,9.4
N#C/C(=C\c1cc([N+](=O)[O-])c(N2CCOCC2)cc1N1CCOCC1)c1nc2ccccc2[nH]1,-0.7,20.6µM*,-1.2%,-1.8
CCOC(=O)c1sc2nc(CSc3ccccc3)nc(N3CCCN(C)CC3)c2c1C,1.9,?,50.1µM*,-2.6
COc1cccc(NC(=O)CCC(=O)N2CC(C)Oc3ccc(C)cc32)c1 (stereo not given),-1.0,-5.7%,12.8%,8.5
CCCNC(=O)C(Cc1ccccc1)NS(=O)(=O)c1ccc2c(c1)c(=O)n(C)c(=O)n2C (stereo not given),0.7,5.2%,23.5%,2.8
COc1cccc2sc(N)nc12,nt,18.1%,nt,12.6
CN1CCN(C(=O)/C=C/c2cn(-c3ccccc3)nc2-c2ccc3c(c2)OCCO3)CC1,-2.1,10.3µM*,1.4%,13.8
CC(=O)c1cccc(S(=O)(=O)N2CCN(c3nc(-c4cccs4)nc4ccccc34)CC2)c1,nt,nt,nt,-20.4
Cc1ccccc1N=Nc1ccc(O)c2ncccc12,0.1,?,3.4%,-22.6
COc1ccc(CNC(=O)c2ccc(N(C)S(=O)(=O)c3ccc(C)cc3)cc2)cc1,nt,20.6µM*,6.3%,-1.9
COC(=O)[C@@]1(Cc2ccc(F)cc2)[C@H]2c3cc(C(=O)N(C)C)n(CCCNc4ccc(C(F)(F)F)cc4Cl)c3C[C@H]2CN1C(=O)c1ccccc1,-3.4,nt,20.8%,nt
Cc1ccc(O)c(Nc2nc(-c3ccccc3)nc3ccccc23)c1,1.4,?,13.2%,22.4
O=C(NCc1ccncc1)C(=O)Nc1nc(C23CC4CC(CC(C4)C2)C3)cs1,-2.5,18.4µM*,-7.2%,2.8
CCOC(=O)CN1C(=O)S/C(=C\c2ccc(-c3ccc(C(=O)O)c(Cl)c3)o2)C1=O,-1.2,-8.1%,50.1µM*,19.7
COc1ccc(C(=O)CC(=O)c2c(O)cc(OC)cc2OC)cc1,1.5,nt,3.3%,nt
O=C(COC(=O)c1cnccn1)c1ccc([N+](=O)[O-])cc1,0.1,4.8%,20µM*,-12.1
COc1cccc(CN(C)C(=O)c2cc(-c3ccc(F)cc3)nc3ccccc23)c1,nt,?,22.4µM*,-1.1
O=Nc1c(-c2cccc([N+](=O)[O-])c2)nc2ncccn12,-12.6,12.4%,15.8µM*,nt
COc1ccc(-n2cnnc2SC(C)c2nc3sc(C)c(C)c3c(=O)[nH]2)cc1 (stereo not given),0.2,0.5%,89.1µM*,nt
O=C(CCSc1nc(-c2ccc3c(c2)OCO3)cc(C(F)(F)F)n1)NCc1ccccc1,1.4,?,3.9%,-5.2
COc1ccc(S(=O)(=O)N(C)c2ccc(C(=O)N3CCN(c4ccccc4)CC3)cc2)cc1OC,nt,13µM*,-13.6%,-15.0
O=C(Nc1ccc2nc3ccccc3nc2c1)c1ccc(Br)cc1,-39.4*,?,-9.7%,22.2
COc1cc(NC(=O)c2cccnc2Sc2ccc(Cl)cc2)cc(OC)c1OC,-2.8,8.2µM*,16.2%,20.7
CN(C)N1C(N)=C(C#N)C(c2ccccc2F)C2=C1CC(C)(C)CC2=O (stereo not given),0.5,?,10.6%,17.6
COc1ccc(CNC(=O)[C@H](C)NC(=O)C2CCN(C(=O)[C@@H](N)CCSC)CC2)cc1,1.7,?,3.6%,3.2
CC(C)(C)OC(=O)C[C@H]1C/C=C\C[C@H](CC(=O)N(CCO)Cc2ccccc2)C(=O)N[C@@H](c2ccccc2)COC1=O,nt,8.2µM*,nt,?
CCCS(=O)(=O)c1nc(S(=O)(=O)c2ccc(C)cc2)c(N2CCC(C(N)=O)CC2)s1,-1.2,2.0%,-0.7%,-2.4
CCCn1cnc2c(=S)nc(N)[nH]c21,0.7,6.5%,39.8µM*,28.9
